VDR inhibitor: inhibitors of human vitamin D receptor; P11473; VDR-SRC2-3 peptide fluorescence polarization, 2 h; Potency, µM, hits mostly inhibitors; hit rate 0.93% among 400,000
Target sequence (P11473 whole entry, looked up): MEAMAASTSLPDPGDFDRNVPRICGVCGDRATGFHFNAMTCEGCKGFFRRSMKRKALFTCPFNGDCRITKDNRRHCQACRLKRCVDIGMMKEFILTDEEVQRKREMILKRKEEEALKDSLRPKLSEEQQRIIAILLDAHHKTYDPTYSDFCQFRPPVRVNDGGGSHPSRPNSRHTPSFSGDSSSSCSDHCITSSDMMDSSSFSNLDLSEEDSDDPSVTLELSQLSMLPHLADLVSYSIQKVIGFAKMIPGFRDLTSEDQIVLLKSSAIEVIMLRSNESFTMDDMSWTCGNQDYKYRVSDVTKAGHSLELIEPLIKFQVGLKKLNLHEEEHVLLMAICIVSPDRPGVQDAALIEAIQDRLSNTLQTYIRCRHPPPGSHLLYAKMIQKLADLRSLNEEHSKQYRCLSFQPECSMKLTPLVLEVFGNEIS
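Fluorescence polarization assay of small-molecule disruption of VDR binding to coregulator peptide SRC2-3. Compounds and controls pin-transferred, then read after 2 h incubation at ambient room temperature.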
BAZ2B block: BAZ2B (human) inhibition; Q9UIF8; AlphaScreen BAZ2B-H3K14Ac peptide displacement; Potency, µM (highest dose often 114 µM), hits mostly inhibitors; hit rate 4.4% among 360,000; AID 504333; note: nearly all actives have a fitted effect of over 60% in size
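Multi-concentration screen (max 110 uM) measuring displacement of acetylated histone H3 peptide from BAZ2B by AlphaScreen, using 50 nM protein, 50 nM peptide and 10 ug/mL streptavidin donor plus Ni-chelate acceptor beads.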
G9a block: blocks human histone lysine methyltransferase G9a; G9a H3K9 monomethylation, AlphaScreen, 2 h; Potency, µM (series often up to 102 µM), most hits filed as inhibitors; hit rate 8.8% among 350,000; AID 504332; note: nearly all actives have a fitted effect of over 75% in size
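AlphaScreen detection with an anti-monomethyl H3K9 antibody quantified product after a 2 h room-temperature reaction containing 500 nM biotinylated H3K9 peptide, 20 µM SAM and 20 nM enzyme, which had been preincubated 15 min with compound.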
HP1b binding inh: blocks HP1-beta chromodomain binding to methylated histone tails; hit rate 0.56% among 390,000; Potency, µM (top dose mostly 114 µM), hits mostly inhibitors; AlphaScreen HP1-beta / biotin-H3K9me3 peptide binding; P83916; note: nearly all actives have a fitted effect of over 70% in size
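HP1-beta protein (50 nM final) preincubated 30 min at room temperature with biotinylated H3(1-18)K9me3 peptide (50 nM) in PBS pH 7.4, 0.01% Tween-20, then compound added for 30 min. AlphaScreen streptavidin donor/nickel chelate acceptor beads (10 ug/mL final), 30 min dark, luminescence read.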
JMJD2A Tudor: inhibitors of human JMJD2A Tudor domain; O75164; AlphaScreen JMJD2A-Tudor / H3K4me3 peptide binding; Potency, µM (highest dose often 114 µM), usual class: inhibitors; hit rate 4.4% among 390,000; AID 504339; note: nearly all actives have a fitted effect of over 50% in size
PLK1 PBD block: inhibitors of human PLK1 polo-box domain binding | Plk1 PBD binding of FITC phosphopeptide, fluorescence polarization | AID 720504 | Potency, µM, actives largely listed as inhibitors | hit rate 2.8% among 360,000 | P53350; note: series mostly up to about 57 µM; nearly all actives have a fitted effect of over 65% in size
Each line names hits and unclear results; the compound was inactive in the other large screens; ! = a repeat was not active. Most compounds without a hit are left out; they make up all but 11% or so of the library. Calls come from the whole dose curve; as a rule, active = well fitted curve in the direction sought with a large enough effect; inconclusive = small, poorly fitted or top-dose-only effect, or another doubt; inactive = no such curve, though single readings can be large; an effect the other way counts as inactive or inconclusive.

O=C(N/N=C/c1cc(Br)c(Br)o1)c1ccc2c(c1)OCCO2	BAZ2B block 44.7µM, HP1b binding inh inconclusive, JMJD2A Tudor 39.8µM (no result: G9a block)
NC(=O)c1ccccc1C[C@H](C(=O)O)N1C(=O)c2ccc(C(=O)O)cc2C1=O	BAZ2B block inconclusive (no result: VDR inhibitor, HP1b binding inh, PLK1 PBD block)
CC(Sc1nnc(-c2ccco2)n1C)C(=O)N1C(C)CCCC1C (stereo not given)	none
Cc1ccc(NC(=O)CN(C)S(=O)(=O)c2cccc3nsnc23)c(C)c1	G9a block inconclusive (no result: BAZ2B block, PLK1 PBD block)
COc1ccccc1N1CCN(/N=C/c2ccc(O)c(O)c2)CC1	BAZ2B block 50.1µM, HP1b binding inh 28.2µM, JMJD2A Tudor 22.4µM
Cc1cccc(NC(=O)c2ccc(Cl)c(S(=O)(=O)N3CCc4ccccc43)c2)n1	none
O=C1c2ccccc2NC(c2cccc(O)c2)N1O (stereo not given)	G9a block 44.7µM
CC(=O)Nc1ccc(S(=O)(=O)N2CCC(C(=O)NC3CCCC3)CC2)cc1	none
CCOC(=O)C1CCN(S(=O)(=O)c2c(Cl)ccc3nonc23)CC1	G9a block 50µM (no result: VDR inhibitor, HP1b binding inh, JMJD2A Tudor, PLK1 PBD block)
CCOC1CCCc2oc(-c3ccsc3)c(-c3cnc(OC)nc3)c21 (stereo not given)	none (no result: VDR inhibitor, BAZ2B block, G9a block, HP1b binding inh, JMJD2A Tudor)
COc1ccc(C2c3sc(=O)[nH]c3SC3C4CCC(C4)C23)cc1OC (stereo not given)	BAZ2B block inconclusive, G9a block 8.91µM, HP1b binding inh inconclusive, JMJD2A Tudor inconclusive, PLK1 PBD block inconclusive
O=C(CSc1nc2ncccc2[nH]1)c1ccc2c(c1)OCO2	none
CCCN(CC(=O)Nc1ccccc1C)C(=O)c1ccc2ccccc2n1	none
COCCN1CN=C(Nc2nc3ccccc3o2)NC1	G9a block 71µM, JMJD2A Tudor inconclusive
CC1=C(C(=O)Nc2ccc(Cl)cc2)C(c2ccccc2)n2ncc(C(=O)Nc3ccccc3)c2N1 (stereo not given)	none (no result: PLK1 PBD block)
COc1cc(NCCCCC(C)N)c2nccc(C)c2c1 (stereo not given)	none (no result: VDR inhibitor, BAZ2B block, G9a block, HP1b binding inh, JMJD2A Tudor)
Cc1cc(C(F)(F)F)nn1CC(=O)NNC(=S)Nc1ccc(F)cc1	none
COc1ccccc1/C=C/C=N/N1CCN(c2ccccn2)CC1	BAZ2B block 50µM, HP1b binding inh inconclusive, JMJD2A Tudor inconclusive
COC(=O)c1cc(-c2ccc(OC)c(OC)c2)c2c(=O)[nH]c(=O)n(C)c2n1	none
Cc1ccc(NC(=O)c2cnccn2)cc1S(=O)(=O)N(C)C	none
CCn1c(C)cc(/C=C2\NC(=O)N(CC(=O)Nc3cccc(C)c3)C2=O)c1C	BAZ2B block inconclusive, G9a block inconclusive
Cc1cc(C)nc(-n2nc(C)cc2NC(=O)c2cccc(S(=O)(=O)N3CCCCC3)c2)n1	G9a block 8.9µM (no result: VDR inhibitor, HP1b binding inh, JMJD2A Tudor, PLK1 PBD block)
COc1ccc(OC)c(NC(=O)C2C3CCC(C3=C(C)C)C2C(=O)O)c1 (stereo not given)	G9a block 8.9µM, JMJD2A Tudor inconclusive
CC(C)Cn1c(-c2ccc(F)cc2)n[nH]c1=S	G9a block inconclusive, HP1b binding inh inconclusive, JMJD2A Tudor 7.9µM
CC(C)(C)c1ccc(CSc2ccc(S(=O)(=O)N3CCOCC3)cn2)cc1	PLK1 PBD block inconclusive
CCOC(=O)c1sc(NC(=O)c2cc(-c3ccc(C)cc3)nc3ccccc23)c(C#N)c1C	VDR inhibitor 79µM, G9a block 5.6µM, HP1b binding inh inconclusive, JMJD2A Tudor 79µM, PLK1 PBD block 2.7µM
CCOC(=O)C1CCN(C(=O)COC(=O)c2nc3nc(C)cc(C)n3n2)CC1	none
COc1ccc(CNC(=O)Cn2c(SCC(=O)Nc3ccc(OC)cc3)nc3ccccc32)cc1	HP1b binding inh inconclusive (no result: PLK1 PBD block)
CC(C)(C)C(=O)/C=c1\s/c(=C\c2ccc(-c3ccc([N+](=O)[O-])cc3)o2)c(=O)n1CC(=O)NC(N)=O	BAZ2B block inconclusive, G9a block 45µM
COc1ccc2[nH]cc(CCNc3nc(-c4ccc(N(C)C)cc4)nc4ccccc34)c2c1	none (no result: BAZ2B block, HP1b binding inh, JMJD2A Tudor, PLK1 PBD block)
CCn1nc(C(=O)Nc2ccc3c(c2)OCCO3)c2ccccc2c1=O	none (no result: VDR inhibitor, BAZ2B block, G9a block, HP1b binding inh, JMJD2A Tudor)
O=c1[nH]sc2ccccc12	VDR inhibitor inconclusive, BAZ2B block 50µM, G9a block 1.8µM, JMJD2A Tudor 32µM, PLK1 PBD block 5.3µM
CCn1cnc2c(Nc3ccc(CC(=O)N=C(N)N)cc3)nc(C#N)nc21	none (no result: VDR inhibitor, BAZ2B block, G9a block, HP1b binding inh, PLK1 PBD block)
O=C(/C=C/c1ccc(Br)o1)NCCCN1CCOCC1	BAZ2B block inconclusive, G9a block 22µM
CC[n+]1c(/C=C/N(C)c2ccccc2)oc2ccc(F)cc21	VDR inhibitor inconclusive, G9a block 8.91µM, JMJD2A Tudor 79.4µM, PLK1 PBD block inconclusive

From PubChem
